Source: PubChem BioAssay
EWS-Fli block – blocks EWS/Fli oncoprotein-driven transcription; 350,000 tested, 0.67% active; A673 NR0B1-luciferase reporter, viability-normalised; inhibition, % at 12.6 µM;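 active means mean inhibition of at least 50% after viability correction, with every replicate also passing that limit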;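 further: firefly luciferase signal divided by Alamar Blue viability fluorescence both relative to DMSO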
PAX8 reporter – PAX8 transcriptional activity inhibition. RMG-I TPO-luciferase reporter, SteadyGlo, 24 h. inhibition, % at 12.6 µM. 360,000 tested, 1.2% active. AID 652154;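 active means mean replicate inhibition at least 60% with every replicate also reaching 60%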;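 further: luciferase light reporting Pax8 driven TPO promoter activity; plate controls were median of neutral control wells for no effect and mitoxantrone controls for full effect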
LGR2 inh – blocks bursicon-induced cAMP signaling via Drosophila LGR2. HEK293 LGR2, CRE-luciferase, bursicon-stimulated, 4 h. inhibition, % at 9.99 µM. 380,000 tested, 0.35% active. AID 720647;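 active means drop in luminescence signal, shown as inhibition above about 50% in the replicate tests, limit read from the data, passing the limit was not always enough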;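 further: agonist challenge used bursicon conditioned medium at about half maximal strength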
TWEAK Fn14 block – inhibitors of TWEAK-Fn14 interaction signaling; AID 1159606; TWEAK-stimulated Fn14 reporter cells, luciferase luminescence, 8 h; 360,000 tested, 2% active; inhibition, % at 10 µM; in the data active means inhibition above about 50%
TROY signal inh – inhibitors of TROY-dependent NF-kB signaling | Q293 LMP1-TROYcd NF-kB luciferase reporter, 4 h | inhibition, % at 10 µM | 360,000 tested, 0.98% active | AID 1347056;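 active means compounds whose plate-normalised and pattern-corrected inhibition of the luciferase reporter signal at the single screening dose is 50% or more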
Starred values were filed as active, the others as inactive; u = inconclusive; x = no result given; ! = not confirmed by another sample. Rows were chosen to be rich in hits. Some 2.8% of all compounds tested hit in one or more screens of this group.

SMILES	EWS-Fli block	PAX8 reporter	LGR2 inh	TWEAK Fn14 block	TROY signal inh
CCCCN(CC)CCCNC(=O)c1cn(CC)c2ccc(S(=O)(=O)N3CCc4ccccc4C3)cc2c1=O	27	18	85*	-16	-14
O=C(CSc1nnc(Cn2nnc3ccccc32)o1)N(Cc1ccc(F)cc1)c1ccccc1	x	x	x	56*	43
CCN(CC(O)CON=C1c2ccccc2-c2ccccc21)S(=O)(=O)c1ccc(Cl)cc1 (stereo unspecified)	x	35	11	63*	13
COC(=O)c1cccc(NC(=O)c2onc3c2CCCC3)c1	35	-118	-76	5	-77
CCCC(=O)Nc1ccc(Cl)c(NC(=S)NC(=O)c2cc3ccccc3o2)c1	5	73*	-12	-48	-25
C[C@@H]1CCCCO[C@H](CN(C)S(=O)(=O)c2ccc(F)cc2)[C@@H](C)CN([C@@H](C)CO)C(=O)c2cc(NC(=O)Nc3ccc(C(F)(F)F)cc3)ccc2O1	49	65*	14	x	x
CNC[C@H]1Oc2ccc(NC(=O)C3CC3)cc2CC(=O)N([C@@H](C)CO)C[C@@H]1C	6	-3	-3	x	x
O=C1NC(Cc2ccc(O)cc2)c2nc3ccc(F)cc3c(=O)n2-c2cc3ccccc3cc21 (stereo unspecified)	64*	58	12	25	16
CC(C)(C)OC(=O)N(Cc1ccccc1)Cc1ccc(OCc2cccc(NC(=O)C3CC3)c2)cc1	30	-10	11	57*	17
O=S(=O)(Nc1nc2ccccc2nc1Nc1ccc(N2CCOCC2)cc1)c1cc(Cl)ccc1Cl	-18	-5	13	80*	61*
COc1ccccc1NC(=O)N1CCCCN2[C@@H](CO)[C@@H](c3ccc(C#CC4CC4)cc3)[C@@H]2C1	x	14	x	x	x
Cc1ccc2ncnc(NCCC(=O)O)c2c1	x	x	x	12	-1
CCCC(=O)Nc1ccc2c(c1)C(=O)N(C)[C@H]1CC[C@@H](CC(=O)Nc3cn(C)nc3C)O[C@H]1CO2	2	7	-5	x	x
C[C@H](CO)N1C[C@H](C)[C@H](CN(C)C(=O)NC2CCCCC2)OCCCC[C@H](C)Oc2ccc(NC(=O)Nc3ccc(C(F)(F)F)cc3)cc2C1=O	6	93*	27	x	x
C=CCNc1ncnc2c1[nH]c1ccccc12	x	x	x	24	x
COc1ccc(CCN2C(=O)CSC2c2ccc(OC)c(OC)c2)cc1OC (stereo unspecified)	1	12	-10	4	4
Cc1occc1C(=O)N/N=C/c1ccc(N(C)C)cc1	-12	-83	17	72*	39
CC(C)(C)c1ccc(Oc2ccc(NC(=O)c3ccco3)cn2)cc1	30	44	13	78*	12
C[C@@H]1CN([C@H](C)CO)C(=O)c2c(c3ccccc3n2C)-c2ccccc2CO[C@H]1CN(C)Cc1ccc(Oc2ccccc2)cc1	6	85*	1	18	-3
Cc1nnc(SC(=O)N2c3ccccc3Sc3ccccc32)s1	x	x	x	90*	49
C[C@@H]1CCCCO[C@H](CN(C)Cc2ccc(C(F)(F)F)cc2)[C@H](C)CN([C@H](C)CO)C(=O)c2cc(NC(=O)Nc3ccc(C(F)(F)F)cc3)ccc2O1	-13	-9	13	x	x
C[C@H](CO)N1C[C@H](C)[C@@H](CN(C)C(=O)CN(C)C)Oc2cc(C3=CCCC3)ccc2S1(=O)=O	-9	x	14	x	x
O=C(Nc1cccc(C(=O)O)c1)Nc1ccccc1Cl	u	44	70*	-13	-51
COc1ccc(S(=O)(=O)N2CCCCN3[C@H](C2)[C@@H](c2ccc(C#CC(C)C)cc2)[C@@H]3CO)cc1	11	91*	-7	x	x
CC(=O)N1CCCCN2[C@H](CO)[C@H](c3ccc(-c4cccc(C)c4)cc3)[C@@H]2C1	-5	-3	55*	x	x
SMILES	EWS-Fli block	PAX8 reporter	LGR2 inh	TWEAK Fn14 block	TROY signal inh
CC(C)c1nc(NCCO)c(C#N)c2c1CCCC2	-3	-15	x	61*	51*
C[C@H](CO)N1C[C@H](C)[C@H](CN(C)C(=O)Nc2ccc3c(c2)OCO3)Oc2c(NC(=O)Nc3ccccc3)cccc2C1=O	-35	72*	-16	x	x
CCCN1[C@@H]2c3ccc(-c4ccncc4)c(=O)n3C[C@H]1[C@H](CO)[C@H]2C(=O)N1CCCCC1	3	10	5	x	x
C[C@@H]1CCCCO[C@H](CN(C)S(=O)(=O)c2ccc(Cl)cc2)[C@H](C)CN([C@@H](C)CO)C(=O)c2cc(NC(=O)NC3CCCCC3)ccc2O1	6	63*	22	x	x
OC1CCN(c2c3c(nc4cc(-c5cccc(F)c5)nn24)CCCC3)CC1	-24	x	-36	27	15
CC[C@H](C)Cc1cn([C@@H](CCCN=C(NC(=O)OC(C)(C)C)NC(=O)OC(C)(C)C)C(=O)NCCCCCCCCCCC(=O)N2CCN(C(=O)OC(C)(C)C)CC2)nn1	x	x	x	60*	81*
COc1ccccc1CNc1nc(NCc2cccs2)nc2ccsc12	7	22	-19	22	42
CC(C)(C)c1ccc(C(=O)NCCCN2CCN(CCCNC(=O)c3ccc(C(C)(C)C)cc3)CC2)cc1	x	70*	9	-22	28
OC[C@@H]1CN(Cc2ccc(F)cc2)C[C@H](n2cnc3c(Nc4ccccc4)ncnc32)O1	-3	6	-7	11	-2
C[C@@H]1CCCCO[C@@H](CN(C)Cc2ccc(C(F)(F)F)cc2)[C@H](C)CN([C@H](C)CO)C(=O)c2cc(NC(=O)Nc3ccc(F)cc3)ccc2O1	11	69*	-25	x	x
O=C(N/N=C/c1cc(Br)c(O)c(Br)c1O)c1cccnc1	5	26	7	-5	-2
CN1[C@@H]2c3ccc(-c4ccc(F)cc4)c(=O)n3C[C@@H]2[C@@H](CO)[C@@H]1C(=O)NCCN1CCCCC1	10	-2	5	x	x
CC1(C)CC(=O)C=C(c2ccc(Oc3ccccc3)cc2)C1=O	-28	-2	-19	-10	-30
COc1ccccc1Nc1c2c(nc3ccccc13)CCC2	62*	42	8	6	6
O=C(CCN1CCCCC1)N[C@@H]1CC[C@H](CCNC(=O)c2cc(Cl)cc(Cl)c2)O[C@@H]1CO	2	-2	7	x	x
COc1ccc(C(=S)N2CCN(c3cccc(Cl)c3)CC2)c(OC)c1	56*	35	16	0	17
Cn1c(=NC(=O)c2ccccc2[N+](=O)[O-])sc2cc(S(C)(=O)=O)ccc21	x	-63	12	51*	7
COc1cccc(CNc2ncnc3ccc(-c4c(C)noc4C)cc23)c1	49	-83	-8	79*	30
O=C(C[C@@H]1C[C@H]2c3cc(NS(=O)(=O)c4ccc(F)cc4)ccc3O[C@H]2[C@H](CO)O1)NCc1ccc(Oc2ccccc2)cc1	59*	101*	x	x	x
CCN1CCN(C(=O)Nc2cccc3ccccc23)CC1	x	x	x	7	56*
Cc1ccc(C)c(NC(=O)c2cc3ccccc3o2)c1	-84	-95	-51	-11	-50
O=C(Cc1ccccn1)NCC[C@@H]1CC[C@H](NC(=O)Nc2ccc(C(F)(F)F)cc2)[C@@H](CO)O1	-11	85*	1	x	x
CC(C)CC#Cc1ccc2c(c1)O[C@H](CN(C)S(=O)(=O)c1ccc(F)cc1)[C@H](C)CN([C@@H](C)CO)S2(=O)=O	29	98*	18	x	x
COc1ccc(NC(=O)Cc2ccccc2)cn1	-11	1	2	0	-8
CO[C@H]1CN(C)C(=O)c2cc(NS(C)(=O)=O)ccc2OC[C@H](C)N(CC2CCOCC2)C[C@H]1C	2	0	3	x	x
